In experiment [1] the test system is Human papillomavirus type 1a protein E7 (residues 44-93). In words: small molecules binding HPV E7 44-93 – biochemical, small-molecule microarray, residues 44-93, 635 nm fluorescence, primary screen (AID 1108).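 Note: E7 fragment applied at 1 µg/mL in TBST for 1 h at 4 C; score combines spot fluorescence with its signal to noise ratio.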 The conditions noted are these: fluorescence 635 nm, higher = more signal.
A short description of experiment [2]: hepatitis C replication reporter changes, two-sided – Huh7 cells, luciferase reporter, HCV replication inhibitor project, primary screen (AID 1109).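 Note: huh7 hepatoma cells harbouring a luciferase neomycin HCV replicon reporter; luciferase luminescence as measure of HCV replicon replication; test concentration not given here.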 The conditions noted are these: Huh7 HCV replicon luciferase reporter, 48 h; higher = more signal. (In a reporter assay the amount or activity of a reporter protein is the signal.)
Experiment [3] has as its target Left-right determination factor 2 (Homo sapiens) (UniProt O00292). In words: small molecules binding LEFTY2 protein – biochemical, small-molecule microarray, 635 nm fluorescence scan, primary screen (AID 1110). The conditions noted are these: higher = more signal.
For experiment [4], the target named is Calmodulin-1 (Homo sapiens) (UniProt P0DP23). Nature of the experiment: small molecules binding calmodulin-1 with EGTA – biochemical, small-molecule microarray, Cy5-labelled CALM1, profiling panel (AID 1111).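 Note: labelled calmodulin applied in Tris saline Tween buffer holding calcium plus EGTA and DTT.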 The conditions noted are these: Cy5-CALM1 binding fluorescence, higher = more signal.
Experiment [5] has the same target. In words: small molecules binding Ca-loaded calmodulin-1 – biochemical, small-molecule microarray, Cy5-labelled CALM1, plus calcium, artefact control for SMM control-protein annotation, profiling panel (AID 1112).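 Note: score merges spot fluorescence with signal to noise from triplicate slides.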 The settings on record: Cy5-CALM1 binding fluorescence, higher = more signal.
Experiment [6] is described as follows: probe aWnt5a binding to arrayed compounds – biochemical, biotinylated probe, 635/667 nm fluorescence, primary screen (AID 1113).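 Note: score merges 667 nm fluorescence intensity with signal-to-noise per printed feature.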 The conditions noted are these: small-molecule microarray, higher = more signal.
The nature of experiment [7]: probe aShh binding to arrayed compounds – biochemical, biotinylated probe, 635/667 nm fluorescence, primary screen (AID 1114).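 Note: probe is biotin-labelled aShh protein from a stem cell growth factor screen; measures binding of labelled protein to compounds printed on the slide; score merges feature fluorescence at 667 nm with signal-to-noise.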 The conditions noted are these: small-molecule microarray, higher = more signal.
Experiment [8] can be described thus: probe aNog binding to arrayed compounds – biochemical, biotinylated probe, 635/667 nm fluorescence, primary screen (AID 1115).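 Note: probe is biotinylated aNog protein used at 0.15 µg/mL for 1 h at 4 C; z-score combines 667 nm fluorescence of each spot with its signal to noise.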 The settings on record: small-molecule microarray, higher = more signal.
Experiment [9] addresses Torsin-1A-interacting protein 1 (Homo sapiens) (UniProt Q5JTV8). In words: compound microarray binding of lysate hLAP1 – cell lysate, small-molecule microarray, COS7 lysate, 635/667 nm fluorescence, primary screen (AID 1116). The conditions noted are these: 635 nm fluorescence, higher = more signal.
The target in experiment [10] is Alpha-bungarotoxin (Bungarus multicinctus) (UniProt P60615). In words: compounds binding labelled alpha-BTX control protein – biochemical, small-molecule microarray, Alexa647 label, 635/667 nm fluorescence, artefact control for SMM control protein annotation, profiling panel (AID 1117). The settings on record: alpha-BTX-A647 binding fluorescence, higher = more signal.

The target of the next experiment is Albumin (Bos taurus) (UniProt P02769). Nature of the experiment: compounds binding labelled BSA control protein – biochemical, small-molecule microarray, Alexa647 label, 635/667 nm fluorescence, artefact control for SMM control protein annotation, profiling panel (AID 1118).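 Note: score merges 667 nm emission intensity and signal-to-noise per printed compound spot.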 The conditions noted are these: BSA-A647 binding, fluorescence 635 nm, higher = more signal.

Experiment [11] can be described thus: probe aXIP binding to arrayed compounds – biochemical, NeuroSMM set, 635/667 nm fluorescence, primary screen (AID 1119).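 Note: probe is the protein aXip251-270 applied at 1 µg/mL to compound-printed slides; binding of probe to printed compounds measured as 667 nm fluorescence plus signal to noise.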 The settings on record: small-molecule microarray, higher = more signal, called active from +8 up or from −8 down.
Experiment [12] is described as follows: probe aNOTCH3 binding on compound microarray – biochemical, small-molecule microarray, 635/667 nm fluorescence, primary screen (AID 1120).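 Note: probe is a biotin-tagged antibody raised against NOTCH3 rather than NOTCH3 protein; score merges spot fluorescence near 667 nm with spot signal to noise.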 The settings on record: higher = more signal.
Experiment [13] is described as follows: probe aNOTCH2 binding on compound microarray – biochemical, small-molecule microarray, 635/667 nm fluorescence, primary screen (AID 1121).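 Note: score merges feature fluorescence read at 667 nm with its signal to noise.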 The conditions noted are these: higher = more signal.
Experiment [14] addresses Carbonic anhydrase 2 (Homo sapiens) (UniProt P00918). In words: compounds binding carbonic anhydrase 2 – biochemical, small-molecule microarray, Alexa647-labelled CAII, profiling panel (AID 1122). The conditions noted are these: CAII-A647 binding fluorescence, higher = more signal.
Experiment [15] in a line: COS7 lysate on small-molecule microarray, probe aHis, 635 nm (AID 1123).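 Note: z-score combines 667nm fluorescence intensity with signal-to-noise per printed compound spot.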 The conditions noted are these: COS7 cell lysate, fluorescence, higher = more signal.
Experiment [16] in a line: probe aLAP1 signal on lysate-treated microarray – cell lysate, small-molecule microarray, COS7 lysate, primary screen (AID 1124).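 Note: lysate comes from COS7 cells expressing LAP1 and is applied at 0.3 µg/mL; score merges spot fluorescence near 667 nm with signal-to-noise over triplicate slides.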 The conditions noted are these: probe aLAP1, fluorescence, higher = more signal.
A further experiment relates to Sam68 (KHDRBS1). Nature of the experiment: compounds binding KHDRBS1 protein – biochemical, small-molecule microarray, 635 nm fluorescence, primary screen (AID 1125).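 Note: score merges 667 nm channel intensity with signal to noise over triplicate slides.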 The settings on record: higher = more signal.
In experiment [17] the test system is Chordin-like protein 2 (CHRDL2). Nature of the experiment: compounds binding chordin-like 2 – biochemical, small-molecule microarray, 635 nm fluorescence, primary screen (AID 1126).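 Note: printed compound slides probed with Chrdl2 protein at 4 µg/mL for 1 h at 4 C; score merges 667 nm emission intensity with signal to noise over three replicate slides.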 The settings on record: fluorescence 635 nm, higher = more signal.
Experiment [18] has as its target Concanavalin-A (Canavalia ensiformis) (UniProt P02866). In words: compounds binding concanavalin A lectin – biochemical, small-molecule microarray, Alexa647 label, 635 nm, artefact control for SMM control protein annotation, primary screen (AID 1127).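 Note: z combines 667 nm emission intensity with signal-to-noise across three replicate slides.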 The settings on record: ConA-A647 binding fluorescence, higher = more signal.

Activity calls are given as the source filed them.

Sequence of Left-right determination factor 2 (Homo sapiens) (O00292 whole entry, looked up): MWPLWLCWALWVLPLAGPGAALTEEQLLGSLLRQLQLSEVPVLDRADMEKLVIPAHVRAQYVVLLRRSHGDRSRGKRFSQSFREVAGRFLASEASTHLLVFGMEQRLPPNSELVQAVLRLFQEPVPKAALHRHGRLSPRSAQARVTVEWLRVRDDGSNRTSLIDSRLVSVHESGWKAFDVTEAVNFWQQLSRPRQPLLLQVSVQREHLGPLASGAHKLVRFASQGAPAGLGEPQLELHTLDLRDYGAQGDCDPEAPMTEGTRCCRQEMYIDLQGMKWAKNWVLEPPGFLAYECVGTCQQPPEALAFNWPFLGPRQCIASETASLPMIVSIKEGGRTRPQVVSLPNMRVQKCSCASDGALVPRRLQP
Sequence of Torsin-1A-interacting protein 1 (Homo sapiens) (Q5JTV8 whole entry, looked up): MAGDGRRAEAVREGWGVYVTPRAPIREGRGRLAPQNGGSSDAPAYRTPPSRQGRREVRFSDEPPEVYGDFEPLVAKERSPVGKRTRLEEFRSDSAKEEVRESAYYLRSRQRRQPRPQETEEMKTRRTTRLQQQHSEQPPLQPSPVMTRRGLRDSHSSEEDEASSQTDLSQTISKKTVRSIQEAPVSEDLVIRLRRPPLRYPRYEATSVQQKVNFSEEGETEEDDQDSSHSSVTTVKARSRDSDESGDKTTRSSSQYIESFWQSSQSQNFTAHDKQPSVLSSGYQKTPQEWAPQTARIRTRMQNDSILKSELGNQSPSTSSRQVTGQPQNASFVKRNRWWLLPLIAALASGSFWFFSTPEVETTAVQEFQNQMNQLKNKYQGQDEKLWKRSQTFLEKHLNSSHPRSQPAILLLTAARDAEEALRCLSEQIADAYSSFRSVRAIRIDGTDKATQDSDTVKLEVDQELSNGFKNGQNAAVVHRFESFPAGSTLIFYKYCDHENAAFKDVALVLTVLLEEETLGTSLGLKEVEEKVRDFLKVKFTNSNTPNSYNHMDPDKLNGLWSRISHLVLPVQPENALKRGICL
Sequence of Albumin (Bos taurus) (P02769 whole entry, looked up): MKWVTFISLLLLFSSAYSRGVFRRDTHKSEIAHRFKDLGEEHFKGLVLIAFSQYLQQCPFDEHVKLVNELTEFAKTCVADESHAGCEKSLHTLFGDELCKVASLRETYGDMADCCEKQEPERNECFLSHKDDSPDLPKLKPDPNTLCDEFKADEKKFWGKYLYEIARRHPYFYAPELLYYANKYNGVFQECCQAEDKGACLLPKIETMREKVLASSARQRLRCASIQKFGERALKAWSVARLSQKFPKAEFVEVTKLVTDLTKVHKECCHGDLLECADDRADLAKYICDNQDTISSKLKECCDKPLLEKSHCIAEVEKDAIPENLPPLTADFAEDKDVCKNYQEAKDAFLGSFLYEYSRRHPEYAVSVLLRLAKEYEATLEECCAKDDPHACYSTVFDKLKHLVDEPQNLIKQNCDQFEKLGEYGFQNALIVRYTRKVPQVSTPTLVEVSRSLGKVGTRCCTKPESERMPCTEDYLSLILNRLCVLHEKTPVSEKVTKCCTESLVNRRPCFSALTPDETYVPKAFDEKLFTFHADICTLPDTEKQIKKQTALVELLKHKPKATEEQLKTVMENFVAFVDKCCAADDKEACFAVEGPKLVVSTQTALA
Sequence of Concanavalin-A (Canavalia ensiformis) (P02866 whole entry, looked up): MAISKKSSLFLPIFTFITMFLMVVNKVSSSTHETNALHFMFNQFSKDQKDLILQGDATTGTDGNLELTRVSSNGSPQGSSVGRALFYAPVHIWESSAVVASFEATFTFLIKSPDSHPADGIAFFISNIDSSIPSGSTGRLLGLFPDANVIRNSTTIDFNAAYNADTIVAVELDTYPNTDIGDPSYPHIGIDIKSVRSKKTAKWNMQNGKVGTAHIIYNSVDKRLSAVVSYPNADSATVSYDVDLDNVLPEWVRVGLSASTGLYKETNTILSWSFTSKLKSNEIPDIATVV
Sequence of Alpha-bungarotoxin (Bungarus multicinctus) (P60615 whole entry, looked up): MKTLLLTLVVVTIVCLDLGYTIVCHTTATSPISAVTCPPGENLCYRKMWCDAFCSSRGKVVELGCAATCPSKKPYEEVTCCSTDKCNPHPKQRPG

For `[N-]=[N+]=NCc1ccccc1C[C@]1(C(=O)NCC(O)CO)N=C(c2ccc(OCCCO)cc2)O[C@H]1c1ccccc1CN=[N+]=[N-]` (stereo not given in full), the composite z-score in [1] is 1.47; in [3], -0.353; in [4], 1.42; in experiment [5], 0.786; in [6], 0.115; in [7] it was 0.541. In addition, the composite z-score in experiment [8] is 0.721; in experiment [9], 2.41; in experiment [10], 1.21; with Albumin (Bos taurus) it was 0.801; in experiment [12], 0.303; in experiment [13], -0.108. The composite z-score in [14] was 0.404; in experiment [15], 3.05; in experiment [16], 0.137; in the experiment with Sam68 (KHDRBS1), 1.12; in [17] it was -0.86; in [18], 1.11. In [2], this molecule showed a z-score of -2.88. In addition, the composite Z-score in experiment [11] is 0.496 (inactive).
On to `O=C1NCC(=O)N2[C@@H]1C[C@@H](C(=O)O)[C@H]2c1ccc(O)cc1`, for which the composite z-score is 1.4 in [1]; 0.834 in [3]; 0.458 in experiment [4]; -0.451 in [5]; -0.0758 in [6]; 0.123 in experiment [7]. Further, the composite z-score in experiment [8] is -0.36; in [9] it was -0.0956; in [10] it was 0.707; with Albumin (Bos taurus), -0.575; in experiment [12] it was 0.0397; in experiment [13], -0.14. Moreover, the composite z-score in experiment [14] came out at 0.165; in experiment [15], 2.25; in experiment [16] it was 0.0452; in the experiment on Sam68 (KHDRBS1) it was 1.31; in experiment [17], 1.48; in experiment [18], 1.07. Moreover, the z-score in [2] came to 2.63. The composite Z-score in experiment [11] is -0.0127 (inactive).
As to `CC(C)CN1C(=O)[C@@]2(c3ccc([N+](=O)[O-])cc3)CC(=O)N(CC34CC5CC(CC(C5)C3)C4)[C@@H]2c2ccc(CO)cc21`, the composite z-score was -0.746 in [1]; -1.36 in experiment [3]; 0.657 in experiment [4]; 0.0047 in [5]; -0.152 in experiment [6]; 0.151 in [7]. For the same molecule, the composite z-score in experiment [8] is 0.884; in experiment [9], -1.09; in [10] it was 0.578; with Albumin (Bos taurus) it was 0.291; in experiment [12], -0.0016; in experiment [13] it was -0.189. For the same molecule, the composite z-score is 0.411 in experiment [14]; 0.0815 in [15]; -0.0349 in experiment [16]; -0.772 in the experiment on Sam68 (KHDRBS1); -1.52 in [17]; 0.436 in experiment [18]. In experiment [2], this molecule returned a z-score of -1.07. Further, the composite Z-score in experiment [11] is -0.585 (inactive).
On to `O=C(CCCCCCC(=O)Nc1ccccc1)N/N=C/c1ccccc1`, for which the composite z-score was -0.162 in experiment [1]; 0.229 in [3]; -0.507 in [4]; -0.491 in experiment [5]; -0.18 in experiment [6]; 0.0224 in experiment [7]. In addition, the composite z-score in experiment [8] was -0.216; in experiment [9] it was 0.255; in experiment [10] it was -0.454; in the experiment with Albumin (Bos taurus), -0.4; in [12], -0.154; in [13] it was -0.144. Also, the composite z-score in [14] was -0.251; in [15], -0.591; in experiment [16], 0.212; in the experiment with Sam68 (KHDRBS1) it was -0.731; in experiment [17], 0.358; in [18] it was -0.434. Further, the z-score in experiment [2] is -0.529. Further, the composite Z-score in [11] is 0.0068 (inactive).
With `CC(C)(C)OC(=O)CC[C@]1(C(=O)O)N=C(c2ccc(OCCCO)cc2)O[C@H]1c1ccccc1`, the composite z-score in experiment [1] is 0.138; in experiment [3] it was -0.369; in [4], 0.76; in [5], 1.05; in experiment [6], -0.096; in experiment [7], -0.0769. Further, the composite z-score in experiment [8] is -0.172; in [9] it was 0.0522; in experiment [10], 0.574; with Albumin (Bos taurus), 0.419; in [12], 0.318; in [13], -0.203. The composite z-score in experiment [14] was 0.808; in [15] it was 0.787; in experiment [16], 0.448; in the experiment with Sam68 (KHDRBS1) it was -0.612; in experiment [17] it was -0.556; in experiment [18], 0.206. The molecule further had a z-score in experiment [2] of -0.733. Moreover, the composite Z-score in experiment [11] is -0.179 (inactive).

Values taken from PubChem BioAssay.
